# Source: PubChem BioAssay
# Rows were chosen to be rich in hits. Some 5.1% of all compounds tested hit in one or more screens of this group.
# S1P3 antag: antagonists of human S1P3 receptor. inhibition, % at 4.98 µM. AID 485. CHO S1P3 NFAT-BLA reporter, FRET fluorescence, antagonist mode. 170,000 tested, 0.27% active. Q99500;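 active = inhibition above the plate cutoff, the mean inhibition of test wells on that plate plus 3 SD, cut at about 28% in these data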;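 also: cells challenged with S1P at its EC80 of 0.8 µM; blue over green emission ratio from cleaved BLA substrate after 4 h stimulation; 0% = S1P-stimulated wells and 100% = unstimulated DMSO-only wells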
# Cl transport mod: modulators of human KCC2 chloride dependent transport; KCC2 cells, thallium flux FluoZin-2 fluorescence; B-score of Tl+ flux slope (higher = more flux/activation; lower = inhibition) at 10 µM; 190,000 tested, 2.2% active;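 active = thallium flux slope and its plate-corrected score both differing from the plate sample mean at a set confidence after two filtering rounds, in either direction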;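 also: slope of fluorescence scaled to starting intensity during 10 to 20 s after thallium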
# Target sequence (Q9H2X9 whole entry, looked up): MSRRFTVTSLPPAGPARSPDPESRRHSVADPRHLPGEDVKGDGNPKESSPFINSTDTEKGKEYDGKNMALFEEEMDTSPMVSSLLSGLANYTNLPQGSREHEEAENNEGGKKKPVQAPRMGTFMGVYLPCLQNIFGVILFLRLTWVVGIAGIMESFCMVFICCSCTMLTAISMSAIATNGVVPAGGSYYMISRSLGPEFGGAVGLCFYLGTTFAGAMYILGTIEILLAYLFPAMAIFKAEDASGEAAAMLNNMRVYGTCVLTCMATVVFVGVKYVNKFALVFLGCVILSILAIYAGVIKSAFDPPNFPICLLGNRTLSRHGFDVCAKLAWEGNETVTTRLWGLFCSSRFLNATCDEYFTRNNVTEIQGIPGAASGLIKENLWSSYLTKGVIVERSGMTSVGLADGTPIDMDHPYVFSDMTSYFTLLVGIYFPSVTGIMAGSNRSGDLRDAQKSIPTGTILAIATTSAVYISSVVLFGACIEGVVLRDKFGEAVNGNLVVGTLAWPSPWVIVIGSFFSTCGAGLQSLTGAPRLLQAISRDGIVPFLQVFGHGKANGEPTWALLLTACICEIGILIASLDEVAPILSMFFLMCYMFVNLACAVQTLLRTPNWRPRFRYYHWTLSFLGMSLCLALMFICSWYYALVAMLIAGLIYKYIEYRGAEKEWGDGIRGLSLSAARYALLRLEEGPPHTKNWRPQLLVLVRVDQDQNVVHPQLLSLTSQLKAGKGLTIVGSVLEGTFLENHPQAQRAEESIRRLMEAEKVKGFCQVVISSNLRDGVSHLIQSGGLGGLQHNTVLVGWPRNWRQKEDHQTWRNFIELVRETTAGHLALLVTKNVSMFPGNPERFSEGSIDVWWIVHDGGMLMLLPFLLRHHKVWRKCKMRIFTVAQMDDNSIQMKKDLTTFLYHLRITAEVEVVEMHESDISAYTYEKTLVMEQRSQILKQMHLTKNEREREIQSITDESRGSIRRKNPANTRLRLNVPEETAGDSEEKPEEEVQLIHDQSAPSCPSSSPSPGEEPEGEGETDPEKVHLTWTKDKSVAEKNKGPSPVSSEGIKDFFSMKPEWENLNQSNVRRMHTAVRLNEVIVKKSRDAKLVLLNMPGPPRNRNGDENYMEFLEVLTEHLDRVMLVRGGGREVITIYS
# ROMK primary: modulates human ROMK potassium channel activity. 130,000 tested, 2% active. P48048. Tet-inducible ROMK, thallium flux fluorescence; actives lie on both sides. B-score at 10 µM;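 active = signal ratio slope over the read window, or its plate-corrected B-score, at least 3 SD from the plate mean, either direction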;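 also: B-score of the F/F0 ratio slope over 7 to 12 s after thallium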
# S1P4 antag: human S1P4 receptor antagonism; O95977; S1P4-expressing cells, antagonist mode, reporter read-out; inhibition, % at 4.98 µM; 220,000 tested, 0.26% active; AID 1510; in the data active = inhibition above about 29%;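 also: 0% = wells stimulated with agonist and 100% = vehicle wells without agonist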
# S1P4 agonist: activates the human S1P4 receptor. activation, % at 4.98 µM. 220,000 tested, 0.35% active. S1P4-expressing cell line, agonist reporter assay. O95977; in the data active = activation above about 11%;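 also: 0% = DMSO vehicle and 100% = reference agonist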
# RAM inhibit: blocks the yeast RAM network; S. cerevisiae dse1pr::URA3 reporter, 5-FOA growth OD615, 2 d; analog-sensitive cbk1-as2 kinase mutant strain; inhibition, % at 50 µM; 190,000 tested, 1.8% active; AID 868;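 active = inhibition above a set limit, 3 SD over mean compound inhibition, cut at about 8.4% in these data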;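 also: 0% = DMSO-only wells with no growth and 100% = 10 µM 1-NA-PP1 full growth; inhibition rescues growth on 5-FOA so higher OD means more RAM inhibition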
# KCC2 secondary: confirmation of human KCC2 transport modulators. 3,700 tested, 15% active. HEK293-KCC2, thallium flux, FluoZin2 fluorescence; hits give high values. normalised thallium flux (F/F0 slope) at 10 µM. shares compounds with Cl transport mod;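 active = thallium flux slope above the same plate's solvent-only control mean plus 3 SD; inconclusive = the two replicate wells disagree; inactive = no significant difference from solvent-only control wells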
# KCC2 bumet counter: thallium flux persisting under bumetanide in KCC2 cells, counter-screen secondary assay; 3,700 tested, 49% active; shares compounds with Cl transport mod; AID 1714; HEK293-KCC2 + bumetanide/ouabain, thallium flux FluoZin2; hits give high values; normalized thallium flux at 10 µM;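 active = thallium entry rate above the same plate's blocked-transporter control wells by more than 3 SD; inconclusive = the two repeat wells disagree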;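 also: raw slope of fluorescence over initial fluorescence between 10 and 20 s after thallium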
# KCC2 secondary2: confirmation of human KCC2 transport modulators; shares compounds with Cl transport mod; HEK293-KCC2, thallium flux FluoZin2 fluorescence; actives lie on both sides; F/F0 rise rate, 10–20 s post-thallium; normalized thallium flux at 10 µM; 3,700 tested, 23% active; AID 1715;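 active = thallium flux slope more than 3 SD above or below the plate's solvent-only control mean, mostly below; inconclusive = the two repeat wells disagreed; inactive = no significant shift from solvent-only controls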;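 also: raw slope with 0.1% DMSO as baseline and bumetanide as block control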
# HEK293 Tl flux: acts in parental HEK cells, KCC2 counter-screen; shares compounds with Cl transport mod; HEK293 parental cells, thallium flux FluoZin2, ouabain; baseline-ratio fluorescence slope, 10–20 s after thallium; thallium flux rate (normalised fluorescence) at 10 µM; 3,700 tested, 46% active; AID 1716;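 active = thallium flux rate significantly above the same plate's solvent-only control wells, beyond their mean plus 3 SD; inconclusive = the two replicate wells gave conflicting results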
# KCC2 retest ouab: KCC2 (human) modulation, ouabain retest. raw Tl+ flux slope (below DMSO = inhibition, above = activation) at 10 µM. shares compounds with Cl transport mod. HEK293-KCC2, thallium flux FluoZin2 fluorescence; bidirectional: low = inhibitor, high = activator. 3,700 tested, 48% active;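 active = thallium flux slope beyond 3 SD from same-plate DMSO control mean in most replicates, usually higher, sometimes lower; inconclusive = repeat tests gave conflicting results; inactive = no significant difference from controls in most replicates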;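 also: slope of initial-normalized fluorescence between seconds 10 and 20 after thallium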
# HEK counter2: acts in parental HEK cells, second KCC2 counter-screen | HEK293 parental, thallium flux FluoZin-2 fluorescence slope | shares compounds with Cl transport mod | 3,700 tested, 33% active | thallium flux slope at 10 µM | AID 1718;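 active = thallium flux slope above the same plate's solvent-control mean plus 3 SD in both duplicate wells; inconclusive = duplicate wells that disagreed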;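 also: run without ouabain in cells lacking the KCC2 cotransporter; slope of fluorescence scaled to its starting value between 10 and 20 s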
# S1P4 ag conf: human S1P4 agonism, confirmation; activation, % at 4.98 µM; 740 tested, 7% active; AID 1523; S1P4 agonist cell-based reporter assay; shares compounds with S1P4 agonist; in the data active = activation above about 12%;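 also: 0% = vehicle and 100% = full reference agonist response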
# S1P1 agonist: activates human S1P1, counter-screen for S1P4 agonists. shares compounds with S1P4 agonist. activation, % at 4.98 µM. 740 tested, 4% active. S1P1 agonist cell-based assay, activation. AID 1563; in the data active = activation above about 21%;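 also: 0% = vehicle wells and 100% = reference agonist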
# * hit, by the source's call; i = inactive; ? = inconclusive; . = no result given.
SMILES,S1P3 antag,Cl transport mod,ROMK primary,S1P4 antag,S1P4 agonist,RAM inhibit,KCC2 secondary,KCC2 bumet counter,KCC2 secondary2,HEK293 Tl flux,KCC2 retest ouab,HEK counter2,others
Cc1cccc(-c2nsc(SCC(=O)c3ccc(Cl)cc3)n2)c1,0,2,.,-13,2,3,.,.,.,.,.,.,
CC1CCCC(NC(=O)COC(=O)CCSc2ccccc2)C1C (stereo not given),7,.,0.38,-1,-1,2,0.0076,0.0059,0.034,0.0069,0.017*,0.01,
Cc1ccc(-c2nnc(SCC(=O)Nc3nc4c(s3)CCCC4)n2C)cc1,-9,0.65,.,16,1,1,.,.,.,.,.,.,
COc1ccccc1OCc1ccc(C(=O)N2N=C(C(F)F)CC2(O)C(F)F)o1 (stereo not given),.,-3.3*,-0.59,-13,0,0,0.0071,0.0057,0.025*,0.0067,0.013*,?,
Cc1cc(O)c(NC(=S)NC(=O)c2ccc(-c3ccc(Cl)cc3)o2)cc1C,.,.,.,-10,1,4,.,.,.,.,.,.,
NC(=O)C1CCN(C(=O)CCC(=O)c2ccc(Br)cc2)CC1,2,-0.44,-0.4,10,1,1,.,.,.,.,.,.,
CCCCn1c(SCC(N)=O)nc2ccc(N3CCOCC3)cc2c1=O,.,.,.,1,-3,5,.,.,.,.,.,.,
Cc1cccc(N=C2NN=C(c3ccccc3F)CS2)c1C,-1,11*,1,-15,0,2,0.011,0.013*,0.037,0.018*,0.026*,?,
CCn1ncc(Br)c1C(=O)Nc1ccccc1C(=O)OC,.,0.33,.,-14,-3,.,.,.,.,.,.,.,
CN1CCN(CCCNC(=O)c2ccc(/C=C3\Sc4ccccc4N(Cc4ccc(F)cc4)C3=O)cc2)CC1,-8,2.7*,-0.25,-7,23*,-3,0.0089,0.0051,0.033,0.0077,0.019,0.012,S1P4 ag conf=-1;S1P1 agonist=-3
COc1ccc(CN2CCN(CCCCOc3ccc(Cl)cc3)CC2)c(OC)c1OC,6,0.38,-0.83,-7,1,2,.,.,.,.,.,.,
S=C(NCCc1ccccc1)N/N=C/c1cccc(Cl)c1Cl,-6,4.4*,.,-9,1,0,0.0061,0.013*,0.039*,0.011*,0.03*,0.011,
O=C(Nc1cccc2c1CCCC2)c1ccncc1,.,-0.0025,-0.74,-2,-1,1,.,.,.,.,.,.,
COc1cc(-c2nnc(SC/C=C/c3ccccc3)n2N)cc(OC)c1OC,.,-6*,.,8,0,-1,0.008,0.005,0.032,0.0071,0.018,0.011,
CCOc1cccc(-c2nnc(SCC(=O)Nc3cc(OC)cc(OC)c3)n2N)c1,.,.,-0.37,-2,-1,1,.,.,.,.,.,.,
Cc1ccc(/C=N/n2c(C3CCCCC3)n[nH]c2=S)s1,-9,7.3*,1.1,-10,21*,2,0.011,0.022*,0.033,0.011*,0.027,?,S1P4 ag conf=-1;S1P1 agonist=0
CC1(C)CC(n2c(=S)[nH]c3ccccc3c2=O)CCO1 (stereo not given),14,14*,.,-15,0,5,0.012,0.035*,0.032,0.022*,0.031*,?,
O=C(CN(CC1CCCO1)C(=O)CNS(=O)(=O)c1ccc(Cl)cc1)NCC1CCCO1 (stereo not given),.,-0.72,0.42,3,3,5,.,.,.,.,.,.,
C=CCNC(=S)N/N=C/c1ccc(C)cc1C,12,5.2*,-0.16,8,48*,-1,0.012,0.041*,0.035,0.018*,?,?,S1P4 ag conf=-3;S1P1 agonist=-3
CN(C)c1ccc(/C=C/C(=O)c2c(O)c3ccccc3oc2=O)cc1,12,i,.,-20,-1,.,.,.,.,.,.,.,
CC1CN(c2ccc(S(=O)(=O)N3CCCC3)cn2)CC(C)O1 (stereo not given),-6,0.41,.,3,0,.,.,.,.,.,.,.,
COc1ccc(C(=O)/C=C/c2ccccc2)c(O)c1,0,1.1,0.37,7,0,1,.,.,.,.,.,.,
CN(C)CC(O)COc1ccc(-c2ccc(C#N)cc2)cc1 (stereo not given),.,.,0.44,-2,0,-1,.,.,.,.,.,.,
O=[N+]([O-])c1cc(S(=O)(=O)N2CCCC2)ccc1N/N=C1/CCCc2ccccc21,-13,-4*,0.82,2,1,4,0.0061,0.0049,0.032,0.0081,0.019,?,
O=C(Cn1nnc2c(cnn2-c2ccccc2)c1=O)NCc1cccs1,-25,.,.,-6,4,2,.,.,.,.,.,.,
SMILES,S1P3 antag,Cl transport mod,ROMK primary,S1P4 antag,S1P4 agonist,RAM inhibit,KCC2 secondary,KCC2 bumet counter,KCC2 secondary2,HEK293 Tl flux,KCC2 retest ouab,HEK counter2,others
NC(=O)c1sc2nc(-c3ccccc3)c3c(c2c1N)CCCC3,5,-0.1,-0.2,-12,-2,0,.,.,.,.,.,.,
CCCCNc1c(N)n(CC(C)C)c(=O)[nH]c1=O,2,0.82,-0.26,-9,0,2,.,.,.,.,.,.,
COCCNC(=S)N/N=C(\C)c1ccc(OC(F)F)cc1,2,1.5,.,4,0,.,.,.,.,.,.,.,
O=C(O)c1cc(-c2ccc(/C=N/N3C(=O)C4C5C=CC(CC5)C4C3=O)o2)ccc1Cl (stereo not given),-1,-9.7*,0.79,-7,-1,3,0.0086,?,0.03,0.007,0.035,0.0095,
Cc1[nH]n(C(N)=S)c(=O)c1N=Nc1ccc2ccccc2c1,-12,32*,-1.4,3,1,1,0.0059,0.088*,?,0.027*,0.036*,0.019*,
Cc1oc2cc(O)cc(C)c2c(=O)c1-c1cnn(-c2ccccc2)c1,.,-1.9,-0.58,-14,0,0,0.0084,0.006,0.034,0.0038,0.018,0.011,
O=C(CN1C(=O)S/C(=C\C=C\c2ccccc2)C1=O)Nc1ccccc1C(=O)O,1,-5.9*,0.24,-3,-1,.,0.0072,0.0067,?,?,0.014*,0.01,
